Compound activity: PubChem, National Center for Advancing Translational Sciences (NCATS)
GRP78 ERSR act = ER stress response induction in glioma; actives 0.02% (n = 420,000); Potency, µM, inactives show at the top dose activation, usual class: activators; AID 602332; U87-MG GRP78 promoter luciferase reporter, 16 h; note: series mostly up to about 76 µM; % of control where 0% means no effect; nearly all actives have a fitted effect of over 35% in size
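ERSR induction read as luciferase luminescence (Bright-Glo, 10 min at room temperature) in stably transfected human U87-MG glioma cells exposed to compounds for 16 h, using GRP78 as sensor.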
VDR inh = vitamin D3 receptor (human) inhibition | Potency, µM, without a hit: max response, negative = inhibition, actives largely listed as inhibitors | actives 0.93% (n = 400,000) | AID 504847 | VDR-SRC2-3 peptide fluorescence polarization, 2 h; note: % is set by controls: 0 for no effect and ±100 for the full control effect
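The screen uses fluorescence polarization to detect compounds that interfere with recruitment of the SRC2-3 coactivator peptide to VDR; plates are read after 2 h at room temperature.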
12-LOX inh = ALOX12 (human) lipoxygenase inhibition | actives 1.1% (n = 580,000) | Potency, µM (doses to about 108 µM), without a hit: at the highest dose activity change, negative = inhibition, most hits filed as inhibitors | purified 12hLO, xylenol orange hydroperoxide absorbance | AID 1671190; note: % is set by controls: 0 for no effect and ±100 for the full control effect
Target sequence (P18054 whole entry, looked up): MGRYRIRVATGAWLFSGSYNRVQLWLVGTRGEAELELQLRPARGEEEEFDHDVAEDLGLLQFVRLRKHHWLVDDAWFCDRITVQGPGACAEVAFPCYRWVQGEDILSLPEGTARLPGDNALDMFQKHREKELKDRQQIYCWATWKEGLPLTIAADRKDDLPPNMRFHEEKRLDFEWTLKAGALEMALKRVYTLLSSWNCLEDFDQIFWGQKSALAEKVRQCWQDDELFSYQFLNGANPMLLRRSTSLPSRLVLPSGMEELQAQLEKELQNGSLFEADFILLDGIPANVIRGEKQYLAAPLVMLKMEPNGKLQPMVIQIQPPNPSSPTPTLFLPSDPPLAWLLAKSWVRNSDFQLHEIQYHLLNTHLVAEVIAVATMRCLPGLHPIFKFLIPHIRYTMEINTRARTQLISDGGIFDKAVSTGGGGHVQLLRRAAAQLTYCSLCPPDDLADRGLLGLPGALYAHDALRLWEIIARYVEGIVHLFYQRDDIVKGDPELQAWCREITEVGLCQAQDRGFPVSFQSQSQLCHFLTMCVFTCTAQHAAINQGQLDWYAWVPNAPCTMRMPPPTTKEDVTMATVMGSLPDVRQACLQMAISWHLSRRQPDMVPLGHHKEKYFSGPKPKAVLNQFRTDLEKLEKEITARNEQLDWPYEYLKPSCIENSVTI
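Purified human 12hLO (150 nM final) in 25 mM Hepes, 0.01% Triton X-100, pH 7.0 was preincubated 15 min at room temperature with compound. Then 40 uM arachidonic acid was added, 30 min. Hydroperoxide was read by Fe-XO absorbance ratio 573/405 nm.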
G9a block = blocks human histone lysine methyltransferase G9a | Q96KQ7 | actives 8.8% (n = 350,000) | Potency, µM (doses to about 102 µM), without a hit: at the highest dose activity, negative = inhibition, hits mostly inhibitors | G9a H3K9 monomethylation, AlphaScreen, 2 h; note: % is set by controls: 0 for no effect and ±100 for the full control effect; nearly all actives have a fitted effect of over 75% in size
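Methyltransferase reactions run at room temperature for 2 h (20 nM enzyme, 500 nM biotin-H3K9 peptide, 20 uM SAM) after a 15 min compound preincubation; product detected by AlphaScreen beads and anti-H3K9me1 antibody.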
Sfp PPTase inh = inhibitors of Bacillus subtilis Sfp phosphopantetheinyl transferase; Q9F4F7; Biochemical Sfp PPTase activity, qHTS; Potency, µM, for the others: largest response in the series, negative = inhibition, usual class: inhibitors; actives 3.5% (n = 310,000); AID 1490;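 note: the enzyme is Sfp with the accession as filed and its product quenches rhodamine fluorescence; 0% = enzyme reaction without inhibitor and -100% = no enzyme wells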
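Reaction rates are the 30-min fluorescence difference (ex 525, em 598 nm) in wells containing 15 nM Sfp, 5 uM rhodamine-CoA and 12.5 uM BHQ-2-YbbR at pH 7.6 with 10 mM MgCl2.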
* marks the source's active call; other numbers are inactive results; ? = inconclusive; . = not tested or not shown; [ ] = dose if it differs, or a comment. Only a selection was taken, and hits are over-represented in it overall. Calls come from the whole dose curve; as a rule, active = well fitted curve in the direction sought with a large enough effect; inconclusive = small, poorly fitted or top-dose-only effect, or another doubt; inactive = no such curve, though single readings can be large; an effect the other way counts as inactive or inconclusive. Potency is the fitted concentration of half-maximal effect.

SMILES | GRP78 ERSR act | VDR inh | 12-LOX inh | G9a block | Sfp PPTase inh
Cc1cc(N2C(=O)C(O)=C(C(=O)c3ccco3)C2c2ccccc2F)no1 (configuration not stated) | -1% | 4% | . | 79µM* | 1%
CC1=CC2=NC(=O)/C(=C\c3cc(C)n(-c4ccccc4F)c3C)C(=N)N2O1 | -1% | -7% | -18% | 4%[59 µM] | 0%
NS(=O)(=O)c1ccc(NC(=O)/C=C/c2ccco2)cc1 | 3% | -11% | 20% | 45µM* | 20µM*
COc1ccc(-c2cc(C(F)F)n3ncc(C(=O)Nc4cc(C)on4)c3n2)cc1 | -1% | -5% | -1% | . | 79µM*
Cc1cccc2c1N(CCOc1ccccc1Cl)C(=O)C2=O | -5% | ? | ? | ? | 0%
Cc1cc([N+](=O)[O-])nn1CC(=O)Nc1sc2c(c1C(N)=O)CCCC2 | -2% | 3% | -29% | 32µM* | -15%
COc1ccccc1OCc1n[nH]c(=S)n1Cc1ccccc1 | -5% | -10% | -28% | 13µM* | 8%
COc1ccc(Br)cc1CSc1nnc(C)n1C1CC1 | . | . | 12% | . | .
CN(C)c1ccc(Nc2nc(-c3cccnc3)cs2)cc1 | -14% | -9% | -10% | ? | -27%
CC1CCCCN1S(=O)(=O)c1ccc(S(=O)(=O)N2CCN(c3ccccc3)CC2)cc1 (configuration not stated) | -3% | 3% | -15% | 50µM* | 21%
CCC(CC)COC(=O)C(C#N)c1nc2ccccc2nc1N1CCN(CC)CC1 (configuration not stated) | -1% | -16% | ? | 45µM* | -23%
Cc1ccc(C(=O)Nc2ccc(N3CCCC3)cc2)cc1 | 9% | -4% | ? | 1.6µM* | -7%
COC(=O)c1ccccc1SCC(=O)Nc1ccc(N2CCOCC2)cc1 | 2% | -4% | -2% | 79µM* | 2%
Cc1oc(-c2cccs2)nc1C(=O)N1CCCCC1 | . | . | 7% | . | .
COc1ccc(SCC(=O)c2cc(C)c(OC(=S)N(C)C)c(C)c2)cc1 | -3% | 7% | -18% | 40µM* | -10%
CS(=O)(=O)C1=NSC2=NC(=O)/C(=C\c3cccn3-c3ccc(Cl)cc3)C(=N)N21 | -9% | ? | ? | 45µM* | ?
CCN1CCN(c2ccc(S(=O)(=O)N3CCOCC3)cc2NC(=O)c2ccc(Cl)cc2Cl)CC1 | -5% | 2% | ? | 13µM* | .
Cc1ccc(-c2ccc(/C=C/C(=O)c3ccccc3)o2)cc1Cl | . | . | 11µM* | . | .
Cc1nc2cc(-c3ccsc3-n3c(C)ccc3C)[nH]n2c(=O)c1Cl | -4% | -19% | ? | ? | ?
COc1ccccc1NC(=O)Cn1cccc1-c1nc(-c2ccc(F)cc2)no1 | . | . | 36% | . | .
CCCCc1cc(=O)oc2cc(OCC(=O)c3ccc(OC)cc3)ccc12 | . | . | 4% | . | .
CCOC(=O)N1CCN(c2cc(=O)n(-c3ccc(C)cc3)c(=O)[nH]2)CC1 | -3% | -7% | 10% | 50µM* | -10%
COc1ccc(-c2cc(-c3c(C)noc3C)cc3c2C(=O)N(C)C3)cn1 | . | . | 49%[176 µM] | . | .
COc1ccc(-c2cc(=O)oc3cc(OC(C)C(=O)NC(Cc4c[nH]c5ccc(O)cc45)C(=O)O)ccc23)cc1 (configuration not stated) | 0% | 3% | 16% | 50µM* | -4%
COc1ccc(OC)c(C2CC(=O)N(c3sc4c(c3C#N)CCCCC4)C3=C2C(=O)CCC3)c1 (configuration not stated) | . | . | 16% | . | .
SMILES | GRP78 ERSR act | VDR inh | 12-LOX inh | G9a block | Sfp PPTase inh
CCCCOc1cccc(C2C(C(=O)c3ccc(C)o3)=C(O)C(=O)N2Cc2ccco2)c1 (configuration not stated) | . | . | ? | 40µM* | -23%
CN(CC(=O)Nc1ccccc1Cl)C(=O)COC(=O)CSc1ccc(F)cc1 | 1% | -2% | -24% | -18%[2.33 µM] | .
CC(=O)Nc1cccc(NC(=S)Nc2ccc(F)cc2F)c1 | -4% | -6% | -14% | ? | 40µM*
CC(C)[C@H](N)c1nnc(SCC(=O)c2ccc(Cl)cc2)o1 | -2% | -17% | 7% | 22% | -15%
C#CCOCCOCCOCCNc1nc(N2CCN(C(=O)[C@H](C)n3cc(CCCN=C(N)N)nn3)CC2)nc(N2CCN(C(=O)[C@H](CCCCN)n3cc(CCCC)nn3)CC2)n1 | . | . | . | 4.5µM* | 4%
CCCOc1cc(C)c2c(c1C)C[C@H](C(C)C(=O)N1CCN(CC(=O)O)CC1)CC2 (some centres not stated) | . | . | 3%[176 µM] | . | .
COc1ccc(N2CCN(c3c(S(=O)(=O)c4ccccc4)cnc4ccc(OC)cc34)CC2)cc1 | -2% | -21% | -2% | 8.9µM* | 12%
CCC(CC)N1CCN(Cc2nc3ccc([N+](=O)[O-])cc3c(=O)n2-c2ccccc2F)CC1 | -7% | -16% | . | -21% | 2%
CCN1CCN(c2ccc(NC(=O)c3cc(Cl)ccc3OC)cc2)CC1 | . | . | -26% | . | .
Cc1cccc(N2CCN(Cc3ccc([N+](=O)[O-])o3)CC2)c1C | -2% | 2% | ? | 25µM* | -29%
CCOC(=O)C(NC(=O)c1ccc(F)cc1)(Nc1sc2c(c1C(N)=O)CCC2)C(F)(F)F (configuration not stated) | -6% | ? | -24% | 18µM* | ?
Cc1[nH]c2ccccc2c1C(c1ccc(O)cc1)c1c(C)[nH]c2ccccc12 | . | . | 14µM* | . | .
CCCCc1ccc(NC(=O)CSC2=C(C#N)C(c3ccco3)C3=C(CCCC3=O)N2)cc1 (configuration not stated) | -10% | -5% | -49% | -9%[12.7 µM] | 7.9µM*
CC(=O)Nc1nc(SCc2ccc(Cl)cc2Cl)n[nH]1 | -3% | 5% | -10% | 0%[59 µM] | 11%
CCOC(=O)c1ccc2c(c1)[n+](CC)c(C)n2-c1ccccc1 | -5% | -10% | ? | 32µM* | -6%
Cn1cnc2c1c(=O)n(CCCSCc1ccccc1Br)c(=O)n2C | . | . | 34% | . | .
COc1ccc2c(COC(=O)c3cccc4ccccc34)cc(=O)oc2c1 | . | . | -8% | . | .
CCc1c(C)sc(NC(=O)C2CC3CCC2C3)c1C#N (configuration not stated) | . | . | 16µM* | . | .
CC1CCCCN1S(=O)(=O)c1ccc2[nH]c(=O)cc(C(=O)NCCCN3CCCCCC3)c2c1 (configuration not stated) | -5% | -13% | -6% | 79µM* | -1%
Cn1cc(C(C(=O)O)N2CCN(c3ncccn3)CC2)c2ccc(C(=O)O)cc21 (configuration not stated) | . | . | -29% | . | .
O=C(N[C@@H]1C[C@H]2CC[C@@H]1C2)c1c(Cl)cccc1Cl | . | . | 31% | . | .
O=C(c1cc(=O)[nH]c2ccccc12)N(Cc1nnc(-c2ccccc2Cl)o1)C1CC1 | -3% | -7% | -23% | 50µM* | .
CN(C)CCNC(=O)c1ccc2c(c1)NC(=O)c1ccccc1S2 | -3% | -20% | 0% | 45µM* | 0%
COc1ccc(C/C(C)=N/NC(=S)Nc2ccc(C(C)C)cc2)cc1 | 2% | -20% | ? | 7.9µM* | -1%
Cc1ccc(NC2CC(=O)N(c3ccc(C)cc3)C2=O)cc1 (configuration not stated) | -3% | 10% | 16% | -3% | 2%
